BoNT A protease: BoNT/A light chain protease inhibitors, primary screen, biochemical, flow cytometry, MLPCN library. Botulinum neurotoxin type A light chain protease (Clostridium botulinum A str. ATCC 3502). inhibition, % at 10 µM. 360,000 tested, 0.17% active. AID 588499, 2011. multiplex microsphere protease substrate cleavage
GDH-TPI counter: GDH-TPI coupling enzyme inhibitors, primary screen, artefact control for M. tuberculosis FBA inhibitor project, biochemical, absorbance, full deck; GDH-TPI coupled enzyme counterscreen, NADH absorbance; inhibition, % at 4.8 µM; 360,000 tested, 1.2% active; in the data active = inhibition above about 30%
Anthrax LF prot: Bacillus anthracis LF protease inhibitors, primary screen, biochemical, multiplex microsphere, MLPCN library. 360,000 tested, 0.12% active. Lethal factor (Bacillus anthracis), P15917. multiplex microsphere protease cleavage assay. inhibition, % at 10 µM. AID 588501, 2011
Target sequence (P15917 whole entry, looked up): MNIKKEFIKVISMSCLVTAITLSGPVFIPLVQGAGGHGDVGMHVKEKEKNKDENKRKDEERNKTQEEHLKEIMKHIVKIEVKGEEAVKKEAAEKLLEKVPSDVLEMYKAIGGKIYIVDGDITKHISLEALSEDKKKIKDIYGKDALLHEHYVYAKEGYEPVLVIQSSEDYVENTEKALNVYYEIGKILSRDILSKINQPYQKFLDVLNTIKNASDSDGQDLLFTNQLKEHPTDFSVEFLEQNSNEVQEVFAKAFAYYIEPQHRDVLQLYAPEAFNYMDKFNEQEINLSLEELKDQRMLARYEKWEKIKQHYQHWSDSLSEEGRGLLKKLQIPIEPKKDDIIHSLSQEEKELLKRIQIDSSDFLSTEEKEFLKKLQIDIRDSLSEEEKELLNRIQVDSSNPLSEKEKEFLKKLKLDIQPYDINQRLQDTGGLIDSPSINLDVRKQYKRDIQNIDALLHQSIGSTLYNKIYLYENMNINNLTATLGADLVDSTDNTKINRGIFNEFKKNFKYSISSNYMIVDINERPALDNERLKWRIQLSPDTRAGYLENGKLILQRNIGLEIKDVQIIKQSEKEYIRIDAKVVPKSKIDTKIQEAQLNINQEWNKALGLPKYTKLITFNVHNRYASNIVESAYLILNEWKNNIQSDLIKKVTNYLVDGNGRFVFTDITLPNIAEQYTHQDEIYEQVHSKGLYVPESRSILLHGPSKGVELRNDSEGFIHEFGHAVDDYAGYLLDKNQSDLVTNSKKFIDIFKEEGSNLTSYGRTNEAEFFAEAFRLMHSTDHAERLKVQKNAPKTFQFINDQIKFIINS
FBA Mtb inh: Mtb FBA enzyme inhibitors, primary screen, biochemical, fluorescence, strain H37Rv; purified M. tuberculosis FBA, fluorescence read-out; 360,000 tested, 2.3% active; Fructose-bisphosphate aldolase (Mycobacterium tuberculosis (strain ATCC 25618 / H37Rv)), …; inhibition, % at 1 µM; in the data active = inhibition above about 27%
Autofluor counter: compound fluorescence in toxin protease inhibitor counterscreen. compound autofluorescence counterscreen, microsphere flow cytometry; hits give high values. fluorescence intensity (test concentration not listed). 360,000 tested, 3.1% active. AID 624483; in the data active = fluorescence intensity above about 16000; inconclusive = no clear call, values can overlap the other calls
BoNT-F LC inh: BoNT/F light chain protease inhibitors, primary screen, biochemical, flow cytometry, MLPCN library | Botulinum neurotoxin type F light chain protease (Clostridium botulinum) | Multiplex microsphere protease cleavage assay | inhibition, % at 10 µM | 360,000 tested, 0.22% active | AID 588497, 2011; in the data active = inhibition above about 35%, passing the limit was not always enough; inconclusive = no clear call, values can overlap the other calls
Hits are given with their value; 0 = inactive; ? = inconclusive; - = no result shown; + = active, no number. Most compounds without a hit are left out; they make up all but 6.6% or so of the library. Rule as the data show it, unless noted: active = inhibition above about 30%; inconclusive = no clear call, values can overlap the other calls; inactive = below that.

SMILES	BoNT A protease	GDH-TPI counter	Anthrax LF prot	FBA Mtb inh	Autofluor counter	BoNT-F LC inh
Nc1cc(=O)[nH]c(SCC(=O)N2CCCc3ccccc32)n1	0	0	0	0	16983	0
O=C(NCCCN1CCOCC1)c1cc2c(s1)CCCC2	0	0	0	0	?	0
O=C1C(Cl)=C(NCCCN2CCOCC2)C(=O)N1CCc1ccccc1	0	0	0	0	22919	0
COC(=O)C1=CN(C(C)C)C=C(C(=O)OC)C1c1cc(Br)c(OC)c(OC)c1	0	0	0	154	23675	0
COc1ccc2c(c1)CCc1cc(C(=O)O)sc1-2	0	0	0	+	0	0
Cc1ccc(NC(=O)c2ccc3snnc3c2)cc1C	0	0	0	0	0	0
O=C(Nc1nc2ccc(S(=O)(=O)N3CCCCC3)cc2s1)c1ccncc1	0	0	0	0	0	0
CCOC(=O)c1[nH]c2ccc(OC)cc2c1NC(=S)N1CCN(C(=O)OCC)CC1	0	0	0	0	0	0
CCOC(=O)C1=C(N)OC(CCl)=C(C#N)C1c1ccsc1 (stereo unspecified)	0	0	0	0	0	0
CNC(=O)COC(=O)c1ccc(NS(=O)(=O)c2ccc3c(c2)OCCO3)cc1	0	0	0	0	0	43
CN(C)C(=O)c1ccc(NC(=O)c2cncc(Br)c2)cc1	0	0	0	0	21882	0
COc1ccc(NC(=O)CSc2nc3sc4c(c3c(=O)n2-c2ccc(OC)cc2)CCN(C)C4)cc1	0	35	0	0	0	0
CCn1c(SCC#N)nc2c(c1=O)C1(CCCC1)Cc1ccccc1-2	0	0	0	0	24128	0
Fc1ccc(-c2cc(C(F)(F)F)nc(-n3cncn3)n2)cc1	0	0	0	0	21601	0
O=c1cc[nH]c2c1ccc1c(=O)cc[nH]c12	0	0	0	0	0	?
CCc1cc(=O)oc2c(C)c(OC(C)C(=O)N3CC[C@@]4(O)CCCC[C@H]4C3)ccc12 (stereo partly specified)	0	0	0	0	0	0
COC(=O)c1ccccc1NC(=O)C1CCCCC1C(=O)O (stereo unspecified)	?	0	0	0	23211	0
CCOC(=O)c1c(C)[nH]c(C)c1C(=O)COC(=O)[C@@H](NC(=O)c1ccccc1OCC)C(C)C	0	0	0	0	23944	0
Cc1ccc(S(=O)(=O)N2CCCC2C(=O)N(C)Cc2cccs2)cc1 (stereo unspecified)	?	0	0	0	19722	0
COCCNC(=O)c1c(N)n(CCCn2ccnc2)c2nc3ccccc3nc12	0	0	0	131.6	0	0
CC1CC(=O)c2cnc(N3CCOCC3)nc2C1 (stereo unspecified)	0	0	0	0	0	0
COc1ccccc1/C=N/NC(=O)c1[nH]c(C)c(C(=O)N/N=C/c2ccccc2OC)c1C	0	53.7	0	0	0	0
CC(=NNC(=S)N1CCN(c2ccccn2)CC1)c1nccs1	0	0	31	0	0	0
NC(=O)c1ccc(-c2ncc(-c3ccccc3)o2)cc1	0	0	0	-	18854	0
Cn1cccc1-c1nc2ccc(NC(=O)c3ccc([N+](=O)[O-])cc3)cc2[nH]1	0	0	0	0	19889	0
SMILES	BoNT A protease	GDH-TPI counter	Anthrax LF prot	FBA Mtb inh	Autofluor counter	BoNT-F LC inh
O=C(Nc1ccn(Cc2c(F)c(F)cc(F)c2F)n1)c1ccc(COc2cc(Cl)ccc2Cl)o1	0	0	0	0	22103	0
CCOC(=O)c1c(-c2ccccc2)oc2ccc(OC(C)C(=O)O)cc12 (stereo unspecified)	0	0	0	165	0	0
Cc1ccc(CS(=O)(=O)CC(C)(O)c2ccc(Cl)cc2)cc1 (stereo unspecified)	0	0	0	0	0	0
CC(=O)Nc1cccc(-c2nc3ccc(NC(C)=O)cc3s2)c1	0	0	0	+	0	0
O=S(=O)(Cc1ccccc1)Cc1cnc(Cl)s1	0	0	0	0	0	0
c1ccc(-c2nnsc2Sc2ccccn2)cc1	0	0	0	0	0	0
CCNC(=O)CSc1nnc(-c2cccc(S(=O)(=O)N(CC)CC)c2)n1CCc1ccccc1	0	0	0	0	20492	0
COc1ccc(C(=O)NNC(=O)C(=O)NC2CCCCC2)cc1	0	0	0	0	0	0
CCn1c(-c2ccc(N(C)C)cc2)nc2ccccc21	0	0	0	+	0	0
C=CCNCCCCOc1ccc(C)cc1[N+](=O)[O-]	0	0	0	0	0	0
Cc1ccc(-c2cc(C(=O)N3CCCc4ccccc43)no2)cc1	0	0	0	0	0	0
CC(=O)N1N=C(c2ccccc2)CC1c1cccs1 (stereo unspecified)	0	0	0	0	0	0
Cc1ccc(-c2cc(C(=O)NCc3cccnc3)no2)cc1	0	0	0	0	17516	0
CCOC(=O)c1c(-c2ccccc2Cl)csc1NC(=O)CSc1nc(C)cc(=O)[nH]1	0	0	0	0	0	0
Cc1ccc(C=NNc2nc3c([nH]2)c(=O)n(C)c(=O)n3C)cc1	0	45.8	0	0	0	0
CC(C)(C)C1CCC(=NNc2ncc(C(F)(F)F)cc2Cl)CC1 (stereo unspecified)	?	0	0	0	22794	0
Cc1cc(C(=O)Nc2nnc(C3CCCCC3)s2)cs1	?	0	0	0	23418	0
CC[C@]12c3[nH]c4ccccc4c3CCN1C(=O)C(CC(=O)NCCc1ccccn1)C[C@@H]2C(=O)N1CCN(C(=O)C2CC2)CC1 (stereo partly specified)	0	0	0	0	0	0
Oc1ccc(/C=N/n2c(-c3ccccc3)n[nH]c2=S)cc1Br	0	48	0	0	0	?
Cc1cccc(C(=O)N[C@@H]2c3ccccc3C[C@@H]2O)n1	0	0	0	0	0	0
C=CCn1c(COC)nnc1SCC(=O)c1ccc(F)cc1	?	0	0	0	16919	0
COc1ccc(N2CCc3c(C)nc4c(OC)cccc4c32)cc1	0	0	0	0	0	0
Cc1ccc(S(=O)(=O)N2[C@H](c3cccc(Cl)c3)CC(=O)[C@@H]3CN(S(=O)(=O)c4ccccc4C)[C@H](c4ccc(Cl)cc4)C[C@@H]32)cc1	0	0	0	0	0	0
COc1cccc(C2=NO[C@@H]3C(=O)N(c4ccc5c(c4)OCCO5)C(=O)[C@H]23)c1OC	0	0	0	0	20829	0
C/C(=N\NC(=O)Cn1c(-c2ccccn2)nc2ccccc21)c1ccccc1	0	0	0	0	0	0
OCCN1CCN(c2nc3ccccc3nc2-c2ccccc2)CC1	0	0	0	0	0	0

Compound activity as filed in PubChem BioAssay.
